# Data published in PubChem BioAssay (NCATS).
# Results filed as inconclusive are left out. Entries that show only a call come without a potency. Unmarked numbers belong to inactive results. The source made the active and inactive calls. Unless noted, calls follow the shape of the dose curve; as a rule, active = well fitted curve in the direction sought with a large enough effect; inconclusive = small, poorly fitted or top-dose-only effect, or another doubt; inactive = no such curve, though single readings can be large; an effect the other way counts as inactive or inconclusive.
# Experiments:
# [1] = molecular target: ATP-dependent 6-phosphofructokinase (Trypanosoma brucei brucei) (UniProt O15648); assay: qHTS Assay to Find Inhibitors of T. brucei phosphofructokinase: hit validation (AID 492961);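 also: luminescence reports ADP formed as PFK phosphorylates fructose-6-phosphate with ATP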
# Outline: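 Measures ADP output of PFK (1.25 nM) at 0.1 mM ATP, 0.5 mM F6P, pH 8.0 TEA buffer with 5 mM MgCl2. No-enzyme wells define full inhibition; uninhibited enzyme wells define zero.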
# [2] = molecular target: Ubiquitin carboxyl-terminal hydrolase 1 (Homo sapiens) (UniProt O94782); assay: Inhibitors of USP1/UAF1: Pilot qHTS (AID 504865);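 also: rhodamine fluorescence freed from ubiquitin-rhodamine substrate followed over time; top concentration of the series differs between compounds; nearly all actives have a fitted effect of over 35% in size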
# Outline: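 USP1/UAF1 complex (1nM) preincubated with compound 15 min at room temperature, then Ub-Rho substrate (150nM final) added. Fluorescence read kinetically at 480/540 nm, 6 reads every 60 seconds. Buffer: 50mM HEPES pH 7.8, 0.5mM EDTA, 0.1 mg/ml BSA, 1mM TCEP, 0.01% Tween-20.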
# [3] = molecular target: Luciferin 4-monooxygenase (Photinus pyralis) (UniProt P08659); assay: Biochemical firefly luciferase enzyme assay for NPC (AID 624030);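 also: purified P. pyralis luciferase at 10 nM with luciferin and ATP substrate; nearly all actives have a fitted effect of over 70% in size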
# Outline: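 Direct inhibition of firefly luciferase enzyme (10 nM final, 50 mM Tris Acetate) assessed by luminescence within 5 minutes. Percent activity scaled between DMSO and PTC124 positive control, with concentration-effect curves classified by fit quality and response.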
# [4] = S16 Schwann cell PMP22 intronic element beta-lactamase assay (AID 624044; calls by dose curve; also: nearly all actives have a fitted effect of over 15% in size); settings: S16 rat Schwann cells, PMP22 element beta-lactamase FRET, 24 h; ratio activity, negative = inhibition: at 38.3 µM (top of the series) unless noted
# Outline: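 Rat S16 Schwann cells with beta-Lac driven by a PMP22 intronic element, compound-treated 24 h at 37 °C. LiveBLAzer FRET B/G read: 460 nm normalized to potassium clavulanate vs DMSO; 535 nm FRET as viability; concentration-effect curves classified.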
# [5] = Primary qHTS to identify inhibitors of SARS-CoV-2 cell entry (AID 1645846; calls by dose curve; also: potency is read from the fitted curve at half-maximal effect; nearly all actives have a fitted effect of over 45% in size); settings: SARS-CoV-2 pseudovirus cell entry assay, luminescence; activity change, negative = inhibition: at 57.1 µM (top of the series) unless noted
# Outline: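 Luminescence readout (Bright-Glo luciferase) 48 h after pseudoparticle addition. HEK293-ACE2 cells, 1500/well; compound pre-incubation 1 h; Normalized to spike PP and bald PP.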
# [6] = molecular target: Glutathione peroxidase 1 (Homo sapiens) (UniProt P07203); assay: Primary qHTS Assay for Inhibitors of Recombinant Selenoprotein Glutathione Peroxidase 1 (GPX1) (AID 1845191); also: nearly all actives have a fitted effect of over 65% in size
# Outline: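 10 nM GPX1 + cpd, 30 min RT; start w/ 1 mM GSH, 0.5 mM cumene hydroperoxide, 0.5 mM NADPH, 100 nM GR, 0.01% BSA; buffer 50 mM Tris-HCl pH 7.5, 2 mM EDTA, 150 mM NaCl; Fl 340/450, 0 & 15 min.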
# [7] = molecular target: Phospholipid hydroperoxide glutathione peroxidase GPX4 (Homo sapiens) (UniProt P36969); assay: Primary qHTS Assay for Inhibitors of Recombinant Selenoprotein Glutathione Peroxidase 4 (GPX4) (AID 1845192); also: nearly all actives have a fitted effect of over 65% in size
# Outline: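 NADPH consumption, followed by fluorescence at 340/450 nm between 0 and 15 min, reports GPX4 activity via coupled glutathione reductase (100 nM). Enzyme 200 nM was pre-exposed to compound 30 min; 0.5 mM cumene hydroperoxide and 1 mM GSH served as substrates.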
# [8] = qHTS profiling for inhibitors of Plasmodium falciparum proliferation (AID 504749); also: nearly all actives have a fitted effect of over 60% in size; also: potency is read from the fitted curve at half-maximal effect; settings: P. falciparum in erythrocytes, SYBR Green DNA, 72 h, at 28.7 µM (top of the series)
# Outline: (§1)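 Infected RBCs, 0.3% parasitemia/2.5% Hct final; cpd 72 h, 37 C, 5% CO2; lysis buffer with saponin/triton/SYBR Green I, o/n RT dark; FI 485/535; norm. to artemisinin (0.29 uM) and DMSO.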
# [9] = test system: 3D7; assay: as above; settings: P. falciparum in erythrocytes, SYBR Green DNA, 72 h; series mostly up to 28.7 µM
# Outline: as §1
# [10] = test system: 7G8; assay: as above; settings: P. falciparum in erythrocytes, SYBR Green DNA, 72 h; series mostly up to 12.8 µM
# Outline: as §1
# [11] = test system: AA1029; assay: as above; settings: P. falciparum in erythrocytes, SYBR Green DNA, 72 h; series mostly up to 28.7 µM
# Outline: as §1
# [12] = test system: ATS189; assay: as above; settings: P. falciparum in erythrocytes, SYBR Green DNA, 72 h; series mostly up to 28.7 µM
# Outline: as §1
# [13] = test system: ATS95; assay: as above; settings: P. falciparum in erythrocytes, SYBR Green DNA, 72 h; series mostly up to 28.7 µM
# Outline: as §1
# [14] = test system: C2A; assay: as above; settings: P. falciparum in erythrocytes, SYBR Green DNA, 72 h; series mostly up to 28.7 µM
# Outline: as §1
# [15] = test system: CP185; assay: as above; settings: P. falciparum in erythrocytes, SYBR Green DNA, 72 h; series mostly up to 28.7 µM
# Outline: as §1
# [16] = test system: CP191; assay: as above; settings: P. falciparum in erythrocytes, SYBR Green DNA, 72 h; series mostly up to 28.7 µM
# Outline: as §1
# [17] = test system: CP192; assay: as above; settings: P. falciparum in erythrocytes, SYBR Green DNA, 72 h; series mostly up to 28.7 µM
# Outline: as §1
# [18] = test system: CP194; assay: as above; settings: P. falciparum in erythrocytes, SYBR Green DNA, 72 h; series mostly up to 28.7 µM
# Outline: as §1
# [19] = test system: CP201; assay: as above; settings: P. falciparum in erythrocytes, SYBR Green DNA, 72 h; series mostly up to 28.7 µM
# Outline: as §1
# [20] = test system: CP211; assay: as above; settings: P. falciparum in erythrocytes, SYBR Green DNA, 72 h; series mostly up to 28.7 µM
# Outline: as §1
# [21] = test system: CP215; assay: as above; settings: P. falciparum in erythrocytes, SYBR Green DNA, 72 h; series mostly up to 28.7 µM
# Outline: as §1
# [22] = test system: CP217; assay: as above; settings: P. falciparum in erythrocytes, SYBR Green DNA, 72 h; series mostly up to 28.7 µM
# Outline: as §1
# [23] = test system: CP238; assay: as above; settings: P. falciparum in erythrocytes, SYBR Green DNA, 72 h; series mostly up to 28.7 µM
# Outline: as §1
# [24] = test system: CP247; assay: as above; settings: P. falciparum in erythrocytes, SYBR Green DNA, 72 h; series mostly up to 28.7 µM
# Outline: as §1
# [25] = test system: CP250; assay: as above; settings: P. falciparum in erythrocytes, SYBR Green DNA, 72 h; series mostly up to 12.8 µM
# Outline: as §1
# [26] = test system: CP252; assay: as above; settings: P. falciparum in erythrocytes, SYBR Green DNA, 72 h; series mostly up to 12.8 µM
# Outline: as §1
# [27] = test system: CP256; assay: as above; settings: P. falciparum in erythrocytes, SYBR Green DNA, 72 h; series mostly up to 28.7 µM
# Outline: as §1
# [28] = test system: CP260; assay: as above; settings: P. falciparum in erythrocytes, SYBR Green DNA, 72 h; series mostly up to 28.7 µM
# Outline: as §1
# [29] = test system: CP262; assay: as above; settings: P. falciparum in erythrocytes, SYBR Green DNA, 72 h; series mostly up to 28.7 µM
# Outline: as §1
# [30] = test system: CP265; assay: as above; settings: P. falciparum in erythrocytes, SYBR Green DNA, 72 h; series mostly up to 12.8 µM
# Outline: as §1
# [31] = test system: CP266; assay: as above; settings: P. falciparum in erythrocytes, SYBR Green DNA, 72 h; series mostly up to 12.8 µM
# Outline: as §1
# [32] = test system: CP268; assay: as above; settings: P. falciparum in erythrocytes, SYBR Green DNA, 72 h; series mostly up to 28.7 µM
# Outline: as §1
# [33] = test system: CP269; assay: as above; settings: P. falciparum in erythrocytes, SYBR Green DNA, 72 h; series mostly up to 28.7 µM
# Outline: as §1
# [34] = test system: CP286; assay: as above; settings: P. falciparum in erythrocytes, SYBR Green DNA, 72 h; series mostly up to 28.7 µM
# Outline: as §1
# [35] = test system: CP291; assay: as above; settings: P. falciparum in erythrocytes, SYBR Green DNA, 72 h; series mostly up to 28.7 µM
# Outline: as §1
# [36] = test system: CP297; assay: as above; settings: P. falciparum in erythrocytes, SYBR Green DNA, 72 h; series mostly up to 28.7 µM
# Outline: as §1
# [37] = test system: CP305; assay: as above; settings: P. falciparum in erythrocytes, SYBR Green DNA, 72 h; series mostly up to 28.7 µM
# Outline: as §1
# [38] = test system: CP315; assay: as above; settings: P. falciparum in erythrocytes, SYBR Green DNA, 72 h; series mostly up to 28.7 µM
# Outline: as §1
# [39] = test system: CP325; assay: as above; settings: P. falciparum in erythrocytes, SYBR Green DNA, 72 h; series mostly up to 28.7 µM
# Outline: as §1
# [40] = test system: CP329; assay: as above; settings: P. falciparum in erythrocytes, SYBR Green DNA, 72 h; series mostly up to 28.7 µM
# Outline: as §1
# [41] = test system: CP335; assay: as above; settings: P. falciparum in erythrocytes, SYBR Green DNA, 72 h; series mostly up to 12.8 µM
# Outline: as §1
# [42] = test system: DIV14; assay: as above; settings: P. falciparum in erythrocytes, SYBR Green DNA, 72 h; series mostly up to 28.7 µM
# Outline: as §1
# [43] = test system: Dd2; assay: as above; settings: P. falciparum in erythrocytes, SYBR Green DNA, 72 h; series mostly up to 28.7 µM
# Outline: as §1
# [44] = test system: ECU; assay: as above; settings: P. falciparum in erythrocytes, SYBR Green DNA, 72 h; series mostly up to 28.7 µM
# Outline: as §1
# [45] = test system: FAB9; assay: as above; settings: P. falciparum in erythrocytes, SYBR Green DNA, 72 h; series mostly up to 28.7 µM
# Outline: as §1
# [46] = test system: GB4; assay: as above; settings: P. falciparum in erythrocytes, SYBR Green DNA, 72 h; series mostly up to 28.7 µM
# Outline: as §1
# [47] = test system: ICS; assay: as above; settings: P. falciparum in erythrocytes, SYBR Green DNA, 72 h; series mostly up to 28.7 µM
# Outline: as §1
# [48] = test system: JCK; assay: as above; settings: P. falciparum in erythrocytes, SYBR Green DNA, 72 h; series mostly up to 28.7 µM
# Outline: as §1
# [49] = test system: P94_40; assay: as above; settings: P. falciparum in erythrocytes, SYBR Green DNA, 72 h; series mostly up to 28.7 µM
# Outline: as §1
# [50] = test system: PC49; assay: as above; settings: P. falciparum in erythrocytes, SYBR Green DNA, 72 h; series mostly up to 28.7 µM
# Outline: as §1
# [51] = test system: TAB109; assay: as above; settings: P. falciparum in erythrocytes, SYBR Green DNA, 72 h; series mostly up to 12.8 µM
# Outline: as §1
# [52] = test system: TAB113; assay: as above; settings: P. falciparum in erythrocytes, SYBR Green DNA, 72 h; series mostly up to 28.7 µM
# Outline: as §1
# Chain of ATP-dependent 6-phosphofructokinase (Trypanosoma brucei brucei) (O15648 whole entry, looked up): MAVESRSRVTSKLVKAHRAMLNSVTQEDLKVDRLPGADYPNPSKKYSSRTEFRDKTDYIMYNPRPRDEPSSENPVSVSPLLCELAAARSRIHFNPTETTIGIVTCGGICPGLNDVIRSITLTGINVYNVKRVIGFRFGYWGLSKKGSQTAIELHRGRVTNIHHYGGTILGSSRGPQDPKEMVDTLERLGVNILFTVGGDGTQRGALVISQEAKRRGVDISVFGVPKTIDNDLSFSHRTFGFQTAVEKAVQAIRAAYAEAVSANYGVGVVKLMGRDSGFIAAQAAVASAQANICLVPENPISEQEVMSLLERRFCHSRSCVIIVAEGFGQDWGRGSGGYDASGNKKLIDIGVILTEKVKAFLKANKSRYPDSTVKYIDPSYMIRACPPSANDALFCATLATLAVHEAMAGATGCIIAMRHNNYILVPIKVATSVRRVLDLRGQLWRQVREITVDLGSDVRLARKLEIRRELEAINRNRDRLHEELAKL
# Chain of Glutathione peroxidase 1 (Homo sapiens) (P07203 whole entry, looked up): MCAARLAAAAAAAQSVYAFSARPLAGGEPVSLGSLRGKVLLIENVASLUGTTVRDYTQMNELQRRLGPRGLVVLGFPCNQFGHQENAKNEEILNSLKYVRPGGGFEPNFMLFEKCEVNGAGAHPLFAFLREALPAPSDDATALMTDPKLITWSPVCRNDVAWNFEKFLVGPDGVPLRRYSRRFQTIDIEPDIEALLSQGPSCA
# Chain of Ubiquitin carboxyl-terminal hydrolase 1 (Homo sapiens) (O94782 whole entry, looked up): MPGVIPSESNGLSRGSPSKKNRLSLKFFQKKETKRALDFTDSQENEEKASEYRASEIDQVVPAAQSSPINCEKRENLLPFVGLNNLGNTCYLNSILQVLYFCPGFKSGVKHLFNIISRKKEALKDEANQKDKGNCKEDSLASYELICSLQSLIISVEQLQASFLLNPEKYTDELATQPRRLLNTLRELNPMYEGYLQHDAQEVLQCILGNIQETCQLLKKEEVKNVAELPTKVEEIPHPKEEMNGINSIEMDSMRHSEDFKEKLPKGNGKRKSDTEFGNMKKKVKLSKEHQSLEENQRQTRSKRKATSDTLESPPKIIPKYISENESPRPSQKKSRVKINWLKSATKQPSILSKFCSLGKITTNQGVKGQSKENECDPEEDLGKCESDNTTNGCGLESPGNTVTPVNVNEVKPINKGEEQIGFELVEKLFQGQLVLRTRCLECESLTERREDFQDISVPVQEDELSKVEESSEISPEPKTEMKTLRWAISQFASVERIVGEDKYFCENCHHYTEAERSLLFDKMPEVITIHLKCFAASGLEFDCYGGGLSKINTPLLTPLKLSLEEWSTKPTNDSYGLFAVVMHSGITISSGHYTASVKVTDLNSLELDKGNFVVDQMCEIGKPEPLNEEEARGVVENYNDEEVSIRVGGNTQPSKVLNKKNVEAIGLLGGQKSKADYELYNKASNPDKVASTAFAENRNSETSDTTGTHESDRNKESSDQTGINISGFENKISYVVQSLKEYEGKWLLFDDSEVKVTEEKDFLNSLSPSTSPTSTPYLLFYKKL
# Chain of Luciferin 4-monooxygenase (Photinus pyralis) (P08659 whole entry, looked up): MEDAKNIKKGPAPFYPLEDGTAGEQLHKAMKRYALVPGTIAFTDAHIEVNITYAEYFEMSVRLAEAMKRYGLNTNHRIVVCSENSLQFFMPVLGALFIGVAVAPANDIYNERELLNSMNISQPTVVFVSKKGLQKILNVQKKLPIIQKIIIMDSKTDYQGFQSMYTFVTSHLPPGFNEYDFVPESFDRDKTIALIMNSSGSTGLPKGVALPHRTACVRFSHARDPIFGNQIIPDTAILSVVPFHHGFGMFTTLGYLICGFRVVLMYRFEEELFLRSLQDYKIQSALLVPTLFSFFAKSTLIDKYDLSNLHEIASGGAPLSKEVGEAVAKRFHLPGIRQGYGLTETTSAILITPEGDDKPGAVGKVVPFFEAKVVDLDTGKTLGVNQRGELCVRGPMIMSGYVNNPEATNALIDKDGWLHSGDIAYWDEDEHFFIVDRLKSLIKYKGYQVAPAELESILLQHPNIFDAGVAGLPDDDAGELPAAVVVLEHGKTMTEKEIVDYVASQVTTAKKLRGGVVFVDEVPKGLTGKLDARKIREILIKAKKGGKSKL
# Chain of Phospholipid hydroperoxide glutathione peroxidase GPX4 (Homo sapiens) (P36969 whole entry, looked up): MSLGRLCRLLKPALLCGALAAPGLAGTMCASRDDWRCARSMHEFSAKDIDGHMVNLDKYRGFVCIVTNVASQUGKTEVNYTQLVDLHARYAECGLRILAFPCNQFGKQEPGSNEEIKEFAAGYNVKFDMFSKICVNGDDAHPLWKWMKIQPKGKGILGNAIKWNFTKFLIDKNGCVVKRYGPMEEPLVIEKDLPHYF
smiles,measurement,setting,value
C[C@]12CC[C@H](O)C[C@H]1CCC1C2CC[C@]2(C)[C@@H](c3ccc(=O)oc3)C[C@H]3O[C@]132 (stereo partly drawn),Potency,[1],inactive
same,Potency,[2],inactive
same,Potency,[3],inactive
same,Potency,[4],inactive
same,Potency,[5],7.08 µM (active)
same,Potency,[6],inactive
same,Potency,[7],inactive
same,"activity, negative = inhibition",[8]; parasite line A,-25.7%
same,"activity, negative = inhibition",[8]; parasite line B,-8.73%
same,Potency,[9],inactive
same,Potency,[10],11.2 µM (active)
same,Potency,[11],inactive
same,Potency,[12],inactive
same,Potency,[13],inactive
same,Potency,[14],inactive
same,Potency,[15],inactive
same,Potency,[16],inactive
same,Potency,[17],inactive
same,Potency,[18],inactive
same,Potency,[19],inactive
same,Potency,[20],inactive
same,Potency,[21],inactive
same,Potency,[22],inactive
same,Potency,[23],inactive
same,Potency,[24],inactive
same,Potency,[25],inactive
same,Potency,[26],inactive
same,Potency,[27],inactive
same,Potency,[28],inactive
same,Potency,[29],inactive
same,Potency,[30],inactive
same,Potency,[31],inactive
same,Potency,[32],inactive
same,Potency,[33],inactive
same,Potency,[34],inactive
same,Potency,[35],inactive
same,Potency,[36],inactive
same,Potency,[37],inactive
same,Potency,[38],inactive
same,Potency,[39],inactive
same,Potency,[40],inactive
same,Potency,[41],inactive
same,Potency,[42],13.5 µM (active)
same,Potency,[43],inactive
same,Potency,[44],inactive
same,Potency,[45],inactive
same,Potency,[46],inactive
same,Potency,[47],7.08 µM (active)
same,Potency,[48],inactive
same,Potency,[49],inactive
same,Potency,[50],inactive
same,Potency,[51],inactive
same,Potency,[52],inactive
